Among all 24,000 compounds or so, about 40 (0.2%) were called active.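 Rule for the calls: active = inhibition of disassembly above about 33% (limit read from the data); inconclusive = likely self-fluorescent, control bead median signal at least 40; inactive = the rest.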 Many of the other results were omitted from the sample, so actives are more common in it than they were.
These compounds were tested on 26S proteasome (yeast, GFP-tagged, ATP-dependent disassembly) (assay: inhibitors of ATP-driven 26S proteasome dissociation, primary screen, biochemical, bead-based flow cytometry, GFP-tagged proteasome (AID 751;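 note: plate controls were ATP control with full disassembly for no effect and ATP-gamma-S intact proteasomes for full effect; higher percent means more bead fluorescence retained so stronger block of disassembly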)). Settings: anti-FLAG beads, active compounds read high, concentration not given here.

Row | SMILES | inhibition of disassembly
1 | O=C(NCC(c1cccnc1)N1CCN(c2ccccc2)CC1)Oc1ccccc1 (stereo not given) | 44.6% (active)
2 | Cc1cccc(-n2c(C)nc3cc(C(=O)N4CCC5(CC4)OCCO5)ccc32)c1 | 1.69% (inactive)
3 | COc1ccccc1N1CCN(C(CNC(=O)Oc2ccccc2)c2cccnc2)CC1 (stereo not given) | 19.4% (inactive)
4 | CCOC(=O)C1=C(C)OC(N)=C(C(=O)OC)C12C(=O)Nc1ccc(Br)cc12 (stereo not given) | -0.24% (inactive)
5 | CC(C)c1ccc(O)c(CN2CCN(c3ccccc3)CC2)c1 | 0.72% (inactive)

— PubChem BioAssay AID751 (NMMLSC, 2007)
